The text below walks through data of PubChem BioAssay (NCI).

The panel holds about 79,000 compounds, 15% with a hit somewhere; the sample as a whole holds those more often. A number with no mark means an inactive call. Active and inactive are the calls of the source. No stated cut-off is given here; in the data, active means growth inhibition above about 70%; inactive means the rest.

Assay [1] in a line: NCI Yeast Anticancer Drug Screen. Data for the rad50 strain (AID 155).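 Further: 0% = growth of vehicle-only cultures of the same strain.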 The conditions noted are these: S. cerevisiae rad50 strain growth inhibition; at 50.0 µM; hits give high values. Summed up:
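Genetically altered yeast (DNA repair pathway); compound treatment; growth inhibition vs vehicle ctrl.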

A short description of assay [2]: NCI Yeast Anticancer Drug Screen. Data for the mec2-1 strain (AID 157). The conditions noted are these: S. cerevisiae mec2-1 strain, at 50.0 µM, hits give high values. In outline:
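Vehicle-treated cultures served as reference for growth inhibition of compound-exposed mec2-1 yeast.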

Assay [3] in a line: NCI Yeast Anticancer Drug Screen. Data for the sgs1 mgt1 strain (AID 161).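 Further: 0% = growth of cultures given vehicle only.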 The conditions noted are these: S. cerevisiae sgs1 mgt1 strain, at 50.0 µM, hits give high values. Summed up: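 Mutant yeast exposed to compound; growth scored against vehicle-only wells.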
Assay [4] in a line: NCI Yeast Anticancer Drug Screen. Data for the cln2 rad14 strain (AID 165).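 Further: 0% = growth equal to vehicle treated cultures.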 As to conditions: S. cerevisiae cln2 rad14 strain, at 50.0 µM, hits give high values. Summed up: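 Each compound was tested on cln2 rad14 yeast. Inhibition of growth was calculated against vehicle-exposed controls.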
Assay [5] is described as follows: NCI Yeast Anticancer Drug Screen. Data for the bub3 strain (AID 167). As to conditions: S. cerevisiae bub3 mutant strain, at 50.0 µM, hits give high values. Summed up: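 Yeast carrying a defined mutation is treated with each compound, and growth is compared with that of vehicle-exposed cells to give inhibition.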
A short description of assay [6]: NCI Yeast Anticancer Drug Screen. Data for the mlh1 rad18 strain (AID 175). The conditions noted are these: S. cerevisiae mlh1 rad18 strain growth inhibition; at 50.0 µM; hits give high values. Summed up: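 Vehicle-treated cultures served as the reference for growth inhibition in a yeast strain carrying DNA damage repair alterations exposed to each compound.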

On to `O=c1nc2n(cc1/C=C\Br)C1CC(O)C(CO2)O1` (stereo unspecified), for which the growth inhibition in assay [1] is -51%; in assay [2], -24.6%; in assay [3], -24.1%; in assay [4], 13.3%; in assay [5], -1.5%; in assay [6] it was -23.6%.
As to `CCC1(C)CC(C)(C)c2ccc(C)cc21` (stereo unspecified), the growth inhibition was -0.8% in assay [1]; -2.75% in assay [2]; -6.4% in assay [3]; -9.2% in assay [4]; -2.9% in assay [5]; -2.25% in assay [6].
For `O=C(O)c1c(F)c(F)c(C(=O)O)c(F)c1F`, the growth inhibition in assay [1] was 6.25%; in assay [2] it was -15.8%; in assay [3], 16.3%; in assay [4], 15.1%; in assay [5], 14.9%; in assay [6] it was 11.5%.
In the case of `O=C(CCCl)Nc1c(Cl)cccc1Cl`, the growth inhibition in assay [1] was 10.2%; in assay [2] it was 11.7%; in assay [3], 8.9%; in assay [4], 18.6%; in assay [5] it was 21.1%; in assay [6], -3.65%.
On to `Nc1cccc(C(CC(=O)O)CC(=O)O)c1`, for which the growth inhibition in assay [1] was 14.8%; in assay [2], 10.9%; in assay [3] it was 13%; in assay [4], 16.7%; in assay [5], -1.5%; in assay [6], 15.8%.
Consider `C=CCOC(=O)CCC(C#N)(C#N)CCC(=O)OCC=C`, for which the growth inhibition in assay [1] was -9.55%; in assay [2] it was -7.1%; in assay [3] it was -0.4%; in assay [4], -25.8%; in assay [5], 50.5%; in assay [6] it was 15.3%.
As to `CC1CC(C)CN(S(=O)(=O)c2cc(Cl)c(Oc3ccc([N+](=O)[O-])cc3Cl)c(Cl)c2)C1` (stereo unspecified), the growth inhibition in assay [1] was 7.8%; in assay [2], -28.3%; in assay [3], 3.75%; in assay [4] it was 34.4%; in assay [5] it was -11.3%; in assay [6] it was -2.45%.
Turning to `CCOC(=O)c1cnc2cc3c(cc2c1Nc1cccc(C)c1C)OCO3`, the growth inhibition in assay [1] is -9.9%; in assay [2], -7.35%; in assay [3], -16.4%; in assay [4], -13%; in assay [5], 3.5%; in assay [6], -6.6%.
As for `CCCCOC(=O)c1ccc(NC(=O)Nc2cc([N+](=O)[O-])ccc2F)cc1`, the growth inhibition in assay [1] was 56.4%; in assay [2], 54.6%; in assay [3], 63%; in assay [4], 54.6%; in assay [5], 12.3%; in assay [6], 71.2% (active).
Turning to `CC(C)CCNCCC(C)C`, the growth inhibition is 35.7% in assay [1]; 25.1% in assay [2]; -2.85% in assay [3]; -36.3% in assay [4]; -14.9% in assay [5]; 21.9% in assay [6].
For the molecule `O=Cc1ccc(N2OC(c3ccc([N+](=O)[O-])cc3)C(c3ccc([N+](=O)[O-])cc3)C2c2ccc([N+](=O)[O-])cc2)cc1` (stereo unspecified), the growth inhibition in assay [1] was 13.2%; in assay [2], -1.75%; in assay [3], 14.7%; in assay [4] it was 25.4%; in assay [5] it was 0.95%; in assay [6], 28.9%.
With `O=C(CN1C(=O)c2ccccc2C1=O)C(O)CN1C(=O)c2ccccc2C1=O` (stereo unspecified), the growth inhibition in assay [1] was 2.5%; in assay [2] it was 0.6%; in assay [3], 2.05%; in assay [4], 27.9%; in assay [5], 11.4%; in assay [6] it was 14.6%.
For the molecule `COc1ccc2ccccc2c1`, the growth inhibition in assay [1] is -21%; in assay [2] it was -30%; in assay [3], -12.2%; in assay [4] it was -23.9%; in assay [5], 1.35%; in assay [6] it was -31.6%.
On to `N#C/C(=C/NC(=S)Nc1ccc(S(N)(=O)=O)cc1)C(N)=O`, for which the growth inhibition in assay [1] was -44.8%; in assay [2], -89%; in assay [3], -26.4%; in assay [4], -10.8%; in assay [5], -20.4%; in assay [6], -24.1%.
`CCOC(=O)C1(C(C)C)OC2(O)C3CCCN3C(=O)C(C(C)C)N2C1=O` (stereo unspecified): the growth inhibition in assay [1] was 8.45%; in assay [2], 10.5%; in assay [3] it was -3%; in assay [4] it was 20.3%; in assay [5] it was 8.8%; in assay [6] it was 17.4%.
`C[C@]12CCC3c4ccc(OC(=O)c5ccccc5)cc4CC[C@H]3C1CC[C@@H]2OC(=O)C12OC1CCC2=O` (stereo partly specified): the growth inhibition was -5.4% in assay [1]; -35.5% in assay [2]; -7.55% in assay [3]; 1.75% in assay [4]; -27.9% in assay [5]; -9.85% in assay [6].
In the case of `CCOc1ccc2nc(NC(=O)C(=O)C3C(=O)C(CC4C(=O)c5ccccc5C4=O)C(=O)CC3(C)C)sc2c1` (stereo unspecified), the growth inhibition is 31.4% in assay [1]; -1.1% in assay [2]; 14.3% in assay [3]; -29.8% in assay [4]; -29.4% in assay [5]; 8.9% in assay [6].
`CCC(CCN(C)C)(OC(C)=O)c1ccccc1` (stereo unspecified): the growth inhibition is 10.4% in assay [1]; -0.55% in assay [2]; -3% in assay [3]; 11.7% in assay [4]; 30.9% in assay [5]; -15.8% in assay [6].
`O=S(=O)(c1ccc(NC(=S)NCc2ccco2)cc1)N1CCCCC1`: the growth inhibition in assay [1] is 46%; in assay [2], 5.6%; in assay [3], 42.1%; in assay [4], 38.3%; in assay [5], 28.9%; in assay [6] it was 25.6%.
Turning to `O=C(O)C(Cc1ccc(O)cc1)N=Cc1nc(-c2ccccc2)oc1O` (stereo unspecified), the growth inhibition was -3.5% in assay [1]; -3.5% in assay [2]; 0.25% in assay [3]; 3% in assay [4]; -6.5% in assay [5]; 0.7% in assay [6].
With `O=c1[nH]cnc2c1CN(c1ccc(Cl)cc1)C2`, the growth inhibition is -14.5% in assay [1]; 3.45% in assay [2]; -11.3% in assay [3]; -29.6% in assay [4]; -19.2% in assay [5]; -1.9% in assay [6].
